Laboratory results as given in the supplement of paper PMC11624193, “Coupling cellular drug-target engagement to downstream pharmacology with CeTEAM” (Nature Communications, 2024).
Values without a mark were called inactive.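 Rule for the calls: active = log2 fold change beyond 2 SD from the library mean after excluding viability outliers; inactive = within 2 SD.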

What follows are compounds tested against PARP1 L713F-nLuc biosensor (HCT116) (UniProt P09874) (assay: PARP1 L713F-nLuc/akaLuc ratio relative to DMSO control (biosensor stabilization) (fold change); higher = more PARP1 biosensor stabilization (target engagement / stabilizer), active = hit call of the paper). Details: stock concentration (mM; final µM = stock mM x 1): 10; 24 h.
Sequence of PARP1 L713F-nLuc biosensor (HCT116) (P09874 whole entry L713F, looked up): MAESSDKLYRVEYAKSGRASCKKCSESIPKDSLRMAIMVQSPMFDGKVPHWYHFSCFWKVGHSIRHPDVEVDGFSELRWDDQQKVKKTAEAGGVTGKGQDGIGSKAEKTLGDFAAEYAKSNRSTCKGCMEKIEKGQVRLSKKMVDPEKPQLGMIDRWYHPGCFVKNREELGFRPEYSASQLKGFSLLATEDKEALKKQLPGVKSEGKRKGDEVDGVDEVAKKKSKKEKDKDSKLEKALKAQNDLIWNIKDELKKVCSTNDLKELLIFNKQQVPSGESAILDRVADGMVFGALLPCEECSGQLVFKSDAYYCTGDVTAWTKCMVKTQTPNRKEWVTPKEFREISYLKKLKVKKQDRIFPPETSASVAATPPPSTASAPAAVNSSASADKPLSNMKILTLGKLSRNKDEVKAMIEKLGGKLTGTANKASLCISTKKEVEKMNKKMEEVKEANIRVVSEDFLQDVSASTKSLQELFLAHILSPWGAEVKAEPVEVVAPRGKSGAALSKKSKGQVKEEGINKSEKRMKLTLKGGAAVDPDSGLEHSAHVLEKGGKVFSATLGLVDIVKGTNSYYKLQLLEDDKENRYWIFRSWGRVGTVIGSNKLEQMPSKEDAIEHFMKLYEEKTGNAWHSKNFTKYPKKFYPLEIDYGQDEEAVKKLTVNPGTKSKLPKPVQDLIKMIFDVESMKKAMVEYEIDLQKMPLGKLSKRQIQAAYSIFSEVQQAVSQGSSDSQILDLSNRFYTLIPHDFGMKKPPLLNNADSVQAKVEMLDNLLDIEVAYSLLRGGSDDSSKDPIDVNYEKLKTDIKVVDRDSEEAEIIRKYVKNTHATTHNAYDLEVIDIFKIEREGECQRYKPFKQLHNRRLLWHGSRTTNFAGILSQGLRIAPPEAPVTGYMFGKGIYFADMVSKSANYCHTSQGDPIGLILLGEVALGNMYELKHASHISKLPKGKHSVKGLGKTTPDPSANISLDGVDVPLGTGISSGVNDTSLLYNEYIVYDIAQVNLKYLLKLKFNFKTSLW

Row | SMILES | PARP1 L713F-nLuc/akaLuc ratio
1 | CNCCN1CCC(OCc2ccccc2)CC1 | 0.908
2 | NC(=O)c1cnc2[nH]ccc2c1N[C@@H]1[C@@H]2CC3C[C@H]1C[C@@](O)(C3)C2 [Peficitinib] | 1.02
3 | Cc1cccc(-c2[nH]c(CNc3ccccc3F)nc2-c2ccc3ncnn3c2)n1 [Vactosertib ?(TEW-7197)] | 1.18
4 | Cc1c(CN2CCC(Nc3ncnc4sc(CC(F)(F)F)cc34)CC2)ccc2c1cc(C#N)n2Cc1cn[nH]c1 | 0.806
5 | O=C1c2ccccc2C(=O)c2c(NCCc3ccc(O)cc3)ccc(NCCc3ccc(O)cc3)c21 | 0.91
6 | NC(=O)c1cccc(N)c1 [3-Aminobenzamide] | 0.995
7 | NC(=O)c1cnc2[nH]ccc2c1N[C@@H]1[C@@H]2CC3C[C@H]1C[C@@](O)(C3)C2 | 0.774
8 | COc1cc2nc(N3CCCC3)nc(NCCCCCN3CCCC3)c2cc1OC | 0.881
